Measured values: the supplement of paper PMC13380429
Unmarked numbers belong to inactive results.

Tested on: Vero E6 infected with SARS-CoV-2
Assay: inhibition of SARS-CoV-2 cytopathic effect; higher = more antiviral protection, active = above 15
Conditions: 48 h

| SMILES | inhibition of SARS-CoV-2 cytopathic effect (1 nM) | inhibition of SARS-CoV-2 cytopathic effect (8.33 nM) | inhibition of SARS-CoV-2 cytopathic effect (100 nM) | inhibition of SARS-CoV-2 cytopathic effect (833.33 nM) | inhibition of SARS-CoV-2 cytopathic effect (10000 nM) |
| --- | --- | --- | --- | --- | --- |
| C=CC(=O)Nc1cccc(Nc2nc(Nc3ccc(N4CCN(C(C)=O)CC4)cc3OC)ncc2C(F)(F)F)c1 [rociletinib] | -0.09% | -1.67% | -0.14% | -2.42% | -11.9% |
| NS(=O)(=O)c1cc(Cl)c(Cl)c(S(N)(=O)=O)c1 [diclofenamide] | -2.99% | -2.1% | -3.44% | 0.21% | -2.7% |
| O=C1Cc2cc(CCN3CCN(c4nsc5ccccc45)CC3)c(Cl)cc2N1 [ziprasidone] | -0.08% | -2.01% | -0.35% | 0.78% | -2.66% |
| O=C(O)c1cccnc1 [niacin] | 1.07% | 0.1% | 0.52% | 0.71% | 4.53% |
| CC(=O)Nc1ccc(OC[C@](C)(O)C(=O)Nc2ccc([N+](=O)[O-])c(C(F)(F)F)c2)cc1 [andarine] | -0.84% | -0.36% | -2.49% | -1.89% | -1.92% |
| Fc1ccc(C(c2ccccc2)(c2ccccc2F)n2ccnc2)cc1 (stereo not given) [flutrimazole] | -1.84% | -3.27% | -4.23% | -1.83% | -1.07% |
| Cc1cnc(CNC(=O)c2c(=O)c3ccc(N4CCCN(C)CC4)nc3n3c2sc2ccccc23)cn1 | 0.83% | -2.59% | -1.2% | 4.48% | 0.59% |
| O=C(O)c1ccc(-c2c[nH]c3ncc(-c4ccccc4)cc23)cc1C1CCCC1 | 4.37% | 5.26% | 0.74% | 1.88% | -0.09% |
| Cc1cn([C@@H]2C[C@@H](O)[C@H](CO)O2)c(=O)[nH]c1=O [telbivudine] | 1% | -1.65% | -1.15% | -0.26% | 2.12% |
| COc1ccc(CNC(=O)Nc2ncc([N+](=O)[O-])s2)cc1 | -1.91% | 2.48% | -0.26% | -1.47% | 2.28% |
| CNCCC=C1c2ccccc2C=Cc2ccccc21 [norcyclobenzaprine] | -0.66% | 3.83% | -2.37% | -0.19% | -7.92% |
| CC(C)C(=O)Oc1ccc(CO)cc1[C@H](CCN(C(C)C)C(C)C)c1ccccc1 [fesoterodine] | -1.73% | -0.18% | -0.25% | -2.34% | 0.84% |
| Cc1cccc(C)c1NC(=O)[C@@H](C)N [tocainide] | 1.21% | 0.17% | -6.26% | 1.04% | -4.59% |
| CN1CCN(c2ccc3nc(-c4c(N)c5c(F)cccc5[nH]c4=O)[nH]c3c2)CC1 [dovitinib] | 1.8% | 0.97% | 0.34% | -1.8% | -0.5% |
| CCCNC(C)C(=O)Nc1c(C)csc1C(=O)OC (stereo not given) [articaine] | -0.23% | 0.85% | 0.42% | 4.27% | -2.09% |
| CN1CC[C@@H]2CN3CCc4cccc(c43)[C@@H]2C1 | -3.24% | -0.59% | 1.77% | -0.07% | 1.24% |
| CC(C)n1cnc2c(NCCc3ccc(O)cc3)nc(-c3csc4ccccc34)nc21 [stemregenin-1] | 1.26% | 0.69% | 1.35% | -0.07% | 18.1% (active) |
| COc1ccc(C(=O)c2ccccc2)c(O)c1 [oxybenzone] | 0.11% | 2.31% | 0.71% | 0.2% | 0.65% |
| COc1ccc(C(=O)CC2(O)C(=O)Nc3c(Cl)ccc(Cl)c32)cc1 (stereo not given) | 2.13% | 3.01% | -1.11% | 1.43% | -1.83% |

| SMILES | inhibition of SARS-CoV-2 cytopathic effect (1 nM) | inhibition of SARS-CoV-2 cytopathic effect (8.33 nM) | inhibition of SARS-CoV-2 cytopathic effect (100 nM) | inhibition of SARS-CoV-2 cytopathic effect (833.33 nM) | inhibition of SARS-CoV-2 cytopathic effect (10000 nM) |
| --- | --- | --- | --- | --- | --- |
| CO/N=C(\C(=O)N[C@@H]1C(=O)N2C(C(=O)O)=C(CSC(=O)c3ccco3)CS[C@H]12)c1csc(N)n1 | -0.19% | -0.66% | -1.18% | -0.09% | -0.18% |
| Cc1cccc(Oc2nc3c(C)cccn3c(=O)c2/C=C(\C#N)c2nc3ccccc3s2)c1 | -0.1% | 1.16% | 0.8% | 3.43% | 0.62% |
| C[N+](C)(C)[C@@H](Cc1c[nH]c(=S)[nH]1)C(=O)O [L-ergothioneine] | 1.26% | -1.22% | 2.33% | 2.82% | 0.9% |
| CN[C@@H](C)C(=O)N[C@H](C(=O)N1CCC[C@H]1C(=O)Nc1snnc1-c1ccccc1)C1CCCCC1 | 0.62% | -0.64% | -0.23% | -0.79% | -5.99% |
| CC[C@@H](c1ccc(F)c(F)c1)n1c(C(=O)OC)c(-c2ccno2)[nH]c1=S | 1.31% | 2.77% | 1.18% | 1.19% | -0.12% |
| CC(=O)O[C@H]1C[C@H](O[C@H]2[C@@H](O)C[C@H](O[C@H]3[C@@H](O)C[C@H](O[C@H]4CC[C@@]5(C)[C@H](CC[C@@H]6[C@@H]5C[C@@H](O)[C@]5(C)[C@@H](C7=CC(=O)OC7)CC[C@]65O)C4)O[C@@H]3C)O[C@@H]2C)O[C@H](C)[C@H]1O[C@@H]1O[C@H](CO)[C@@H](O)[C@H](O)[C@H]1O [lanatoside-C] | 0.4% | -0.46% | -8.78% | -9.54% | -11.4% |
| O=C(/C=C/c1ccc(O)cc1)c1ccc(O)cc1O [isoliquiritigenin] | -2.47% | -0.17% | 1.21% | 0.63% | 10.8% |
| CN(C)C(=O)Nc1cccc(-c2ccc(N(C)C)cc2)c1 [atglistatin] | -1.57% | -1.64% | 1.22% | 0.77% | 1.31% |
| C[C@@H]1C[C@H]2[C@@H]3C[C@H](F)C4=CC(=O)C=C[C@]4(C)[C@@]3(Cl)[C@@H](O)C[C@]2(C)[C@H]1C(=O)COC(=O)C(C)(C)C [clocortolone-pivalate] | 0.49% | 2.86% | -2.33% | 1.18% | -2.12% |
| O=C(/C=C/c1ccc(CN(CCO)CCc2c[nH]c3ccccc23)cc1)NO [dacinostat] | -2.47% | -2.54% | -6.55% | -21.1% | -23.2% |
| CC(O)c1cc(C(=O)N[C@@H](C)Cn2ccc(-c3ccc(C#N)c(Cl)c3)n2)n[nH]1 (stereo not given in full) | 1.69% | 0.5% | 0.89% | -0.69% | 0.64% |
| CN(C)Cc1ccc(-c2nc3cccc4c3n2CCNC4=O)cc1 | 0.51% | 4.23% | 3.95% | 1.65% | 6.38% |
| Cc1ccc(-c2n[nH]c3c2C(c2cccc(O)c2)N(c2ccc(C(=O)O)cc2)C3=O)cc1 (stereo not given) | -0.75% | -0.46% | 3.03% | 3.6% | 5.17% |
| CN(C)CCc1c[nH]c2ccc(Cn3cncn3)cc12 [rizatriptan] | -0.4% | 0.07% | -1.66% | -0.7% | -1.6% |
| CCC[C@@]1(CCc2ccccc2)CC(O)=C([C@H](CC)c2cccc(NS(=O)(=O)c3ccc(C(F)(F)F)cn3)c2)C(=O)O1 [tipranavir] | -0.16% | 4.7% | 1.56% | 0.71% | 4.99% |
| CS(=O)(=O)N1CCN(Cc2cc3nc(-c4cccc5[nH]ncc45)nc(N4CCOCC4)c3s2)CC1 | -1.74% | -2.51% | 6.27% | -5.78% | 3.43% |
| CCC[S+]([O-])c1ccc2[nH]c(NC(=O)OC)nc2c1 (stereo not given) [albendazole-oxide] | 3.02% | 2.02% | 0.87% | 1.7% | 0.07% |
| C[N+](C)(C)CCCCCNCC12CC3CC(CC(C3)C1)C2 | -4.72% | -5.14% | -6.53% | -6.39% | -4.67% |
| NC(N)=Nc1nc(CSCC/C(N)=N/S(N)(=O)=O)cs1 [famotidine] | -4.18% | -3.04% | 2.88% | 4.59% | -0.5% |
